Among the test systems are NCI-H23 lung; NCI-H226 lung; NCI-H322M lung; HOP-62 NSCLC; NCI-H460 lung; HOP-92 NSCLC; NCI-H522 lung; A549/ATCC NSCLC; 786-0 renal; COLO 205 colon.
What all share (assay): NCI-60 one-dose screen, 48 h (100 = growth as untreated, 0 = no growth, -100 = all killed)
Conditions in all cases: 10 µM unless noted

About 83,000 compounds went through this panel and 20% of them were active in at least one assay; those are over-represented in the sample as a whole.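 Step 1: grow cells in 96-well plates. Step 2: add test compound at a single concentration. Step 3: incubate 48 h. Step 4: record percent growth.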 Unmarked numbers belong to inactive results. Calls of active or inactive are those of the source. How the source made its calls: active means growth percent below 10; inactive means the rest.

Turning to `C=CCNc1nc(NN2C(=O)c3cccc4cccc(c34)C2=O)nc(-n2cnc3ccccc32)n1`, the growth in the test with NCI-H23 lung is 76.9%; in the test with NCI-H226 lung it was 51.8%; in the test with NCI-H322M lung it was 94.1%; with HOP-62 NSCLC it was 60.4%; in the test with NCI-H460 lung, 94.6%; in the test on HOP-92 NSCLC, 16.5%. Also, the growth in the test with NCI-H522 lung is 76.6%; with A549/ATCC NSCLC, 86.4%; in the test on 786-0 renal, 89.2%; with COLO 205 colon it was 103%.

Regarding `O=C1Nc2ccccc2/C1=C/c1cn(C(=O)c2ccc(Cl)cc2)c2ccccc12`, the growth was 90.8% in the test with NCI-H23 lung; 92.3% with NCI-H226 lung; 127% in the test with NCI-H322M lung; 111% with HOP-62 NSCLC; 107% in the test with NCI-H460 lung; 99.3% in the test on HOP-92 NSCLC. The growth with NCI-H522 lung is 85.6%; in the test on A549/ATCC NSCLC it was 101%; in the test on 786-0 renal it was 111%; with COLO 205 colon, 58.2%.

With `CCCCN(CCCC)CC(C)(C)C(O)c1ccc(OC)c2ccccc12` (stereo not given), the growth with NCI-H23 lung is -1.81% (active); with NCI-H226 lung it was 51.7%; with NCI-H322M lung it was 44.9%; with HOP-62 NSCLC, 73.7%; with NCI-H460 lung, 39.1%; in the test on HOP-92 NSCLC it was -9.57% (active). In addition, the growth is 4.57% (active) with NCI-H522 lung, 63.5% in the test with A549/ATCC NSCLC, 58.4% in the test with 786-0 renal and 71% in the test with COLO 205 colon.

With `CC1=C([Se]CC(OC(=O)[C@@H](CO)NC(=O)OC(C)(C)C)C(=O)NC(C)(C)C)C(=O)c2ccccc2C1=O` (stereo not given in full), the growth in the test on NCI-H23 lung was -74.5% (active); in the test on NCI-H226 lung, -98.5% (active); in the test with NCI-H322M lung it was -73.1% (active); in the test with HOP-62 NSCLC, -60.1% (active); in the test on NCI-H460 lung, -61.7% (active); in the test on HOP-92 NSCLC it was -68.8% (active). The growth is -92.8% (active) in the test on NCI-H522 lung, -11.5% (active) in the test on A549/ATCC NSCLC, -100% (active) with 786-0 renal and -100% (active) in the test with COLO 205 colon.

With `CCn1c(C)nc2cc(C(N)=O)ccc21`, the growth with NCI-H23 lung was 94.3%; in the test with NCI-H226 lung, 89.9%; in the test on NCI-H322M lung, 86.8%; in the test on HOP-62 NSCLC it was 89.3%; in the test on NCI-H460 lung it was 101%; in the test on HOP-92 NSCLC it was 90.7%. Also, the growth was 90.7% with NCI-H522 lung, 104% in the test on A549/ATCC NSCLC, 96.3% in the test on 786-0 renal and 120% with COLO 205 colon.

On to `O=Cc1c[nH]c2ccc(-c3csc4ccccc34)cc12`, for which the growth was 58% with NCI-H23 lung; 73.8% in the test with NCI-H226 lung; 83.2% in the test with NCI-H322M lung; 42.8% with HOP-62 NSCLC; 29.3% with NCI-H460 lung; 55.9% in the test on HOP-92 NSCLC. In addition, the growth was 41.3% in the test with NCI-H522 lung, 48.1% in the test with A549/ATCC NSCLC, 58.4% in the test on 786-0 renal and 71.6% in the test on COLO 205 colon.

Take `Cc1ccc(Nc2nc(N)nc(CSCC(=O)NN)n2)cc1`: the growth with NCI-H23 lung was 98.8%; with NCI-H226 lung, 97.8%; in the test with NCI-H322M lung it was 100%; with HOP-62 NSCLC it was 101%; in the test with NCI-H460 lung, 107%; in the test on HOP-92 NSCLC, 95.6%. The growth in the test on NCI-H522 lung was 96.7%; with A549/ATCC NSCLC it was 107%; in the test with 786-0 renal it was 100%; in the test on COLO 205 colon, 110%.

On to `O=[N+]([O-])c1ccc(C2CC(c3ccccc3)=Nc3ccccc3S2)cc1` (stereo not given), for which the growth in the test on NCI-H23 lung was 94.4%; with NCI-H226 lung, 118%; in the test with NCI-H322M lung it was 107%; in the test on HOP-62 NSCLC, 112%; in the test with NCI-H460 lung, 101%; in the test with HOP-92 NSCLC, 81%. Besides, the growth with NCI-H522 lung was 94.6%; with A549/ATCC NSCLC, 105%; in the test on 786-0 renal it was 105%; in the test with COLO 205 colon, 118%.

For `Cc1cc(NCc2cc(Nc3ccnc4cc(Cl)ccc34)ccc2F)nc(N2CCN(c3ccccc3)CC2)n1`, the growth was 62.8% with NCI-H23 lung; 55.4% with NCI-H226 lung; 74.1% in the test on NCI-H322M lung; 62% in the test with HOP-62 NSCLC; 44.9% in the test with NCI-H460 lung; 20.6% with HOP-92 NSCLC. Further, the growth in the test on NCI-H522 lung was 45.6%; in the test with A549/ATCC NSCLC, 50.6%; in the test with 786-0 renal, 64.8%; with COLO 205 colon, 13.6%.

Take `CCc1c2c(nc3ccc(OC(=O)NCc4ccc(B5OC(C)(C)C(C)(C)O5)cc4)cc13)-c1cc3c(c(=O)n1C2)COC(=O)[C@]3(O)CC`: the growth is -28.3% (active) in the test on NCI-H23 lung; -65.4% (active) with NCI-H226 lung; 5.73% (active) in the test on NCI-H322M lung; -5.68% (active) in the test on HOP-62 NSCLC; -16.7% (active) in the test on NCI-H460 lung; 8.05% (active) in the test on HOP-92 NSCLC. Also, the growth with NCI-H522 lung was -23.2% (active); in the test with A549/ATCC NSCLC it was 4.61% (active); in the test on 786-0 renal, 6.78% (active); in the test on COLO 205 colon it was 7.58% (active).

Take `Cc1ccc2[nH]c(=O)c3c(c2c1)OC(N)=C(C#N)C31c2cc(Br)ccc2-c2ccc(Br)cc21`: the growth was 59.1% in the test on NCI-H23 lung; 58.7% in the test with NCI-H226 lung; 75.3% in the test on NCI-H322M lung; 69% with HOP-62 NSCLC; 40.5% in the test with NCI-H460 lung; 42.7% with HOP-92 NSCLC. Besides, the growth with NCI-H522 lung was 74.2%; with A549/ATCC NSCLC, 53.9%; with 786-0 renal, 46.4%; in the test on COLO 205 colon, 30.2%.

Take `COC(=O)[C@]12CC[C@@H](C)[C@H](C)[C@@H]1C1=CC[C@@H]3[C@@]4(C)C(C=O)=C[C@@](C)(COS(C)(=O)=O)[C@@H]4C(=O)C[C@@]3(C)[C@]1(C)CC2`: the growth was 35.3% in the test with NCI-H23 lung; 67.2% with NCI-H226 lung; 89.2% in the test on NCI-H322M lung; 41.7% with HOP-62 NSCLC; 42.4% in the test with NCI-H460 lung; 39.8% with HOP-92 NSCLC. Moreover, the growth in the test on NCI-H522 lung was 22.2%; with A549/ATCC NSCLC, 27.6%; in the test on 786-0 renal, 40.7%; in the test with COLO 205 colon, 32.1%.

For the compound `CCOC(=O)c1c(-c2ccc(Cl)cc2)c(C#N)c(=O)n(-c2ccccc2CC)c1N`, the growth with NCI-H23 lung was 76.9%; with NCI-H226 lung it was 85.4%; in the test on NCI-H322M lung, 78.7%; in the test with HOP-62 NSCLC, 97.5%; in the test on NCI-H460 lung, 82.3%; with HOP-92 NSCLC, 65.9%. Further, the growth in the test on NCI-H522 lung is 92%; with A549/ATCC NSCLC, 85%; with 786-0 renal, 93.4%; in the test with COLO 205 colon, 111%.
